Sampled rows, rich in hits. Any-hit rate of the full collection: about 3.1%.
AF4-AF9 inh = inhibitors of human MLL-AF4/AF9 interaction | P42568 | AlphaScreen, biotin-AF4 peptide binding to FLAG-AF9 | inhibition, % at 10 µM | 350,000 compounds, 0.47% hits | AID 651704;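 active = every replicate reaching a set inhibition limit, whatever the replicate mean, cut at about 25% in these data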;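 note: 0% = plate neutral control median and 100% = total signal loss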
Target sequence (P42568 whole entry, looked up): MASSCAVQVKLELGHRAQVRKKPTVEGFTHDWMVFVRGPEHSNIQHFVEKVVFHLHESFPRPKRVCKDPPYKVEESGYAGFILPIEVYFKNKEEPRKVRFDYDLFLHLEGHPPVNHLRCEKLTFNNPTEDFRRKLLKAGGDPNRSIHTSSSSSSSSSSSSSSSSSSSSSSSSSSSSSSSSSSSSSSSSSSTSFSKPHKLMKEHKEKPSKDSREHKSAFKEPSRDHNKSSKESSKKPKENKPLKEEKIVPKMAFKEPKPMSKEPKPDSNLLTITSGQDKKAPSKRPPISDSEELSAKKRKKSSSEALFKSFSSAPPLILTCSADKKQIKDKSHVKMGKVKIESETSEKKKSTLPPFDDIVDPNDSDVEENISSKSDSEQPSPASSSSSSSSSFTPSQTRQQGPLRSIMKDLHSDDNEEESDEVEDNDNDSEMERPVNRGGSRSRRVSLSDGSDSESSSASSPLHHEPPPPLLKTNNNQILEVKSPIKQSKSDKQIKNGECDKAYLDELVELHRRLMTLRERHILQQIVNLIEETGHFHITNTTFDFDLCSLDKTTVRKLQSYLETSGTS
dFosB act = activators of mouse delta FosB homodimer. P13346. purified delta FosB, TAMRA-CDK5 oligo fluorescence polarization; percent of positive-control signal above neutral wells. activation, % at 25 µM. 340,000 compounds, 0.99% hits. AID 493131;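 active = mean activation above about 17%, with every replicate also reaching it, limit read from the data, passing the limit was not always enough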
RAD52 inh = inhibitors of human RAD52 DNA annealing; inhibition, % at 18.7 µM; recombinant RAD52 DNA annealing, FRET fluorescence; P43351; AID 651710; 360,000 compounds, 0.46% hits;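 active = every replicate showing at least 50% inhibition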
RAD54 inh = inhibitors of human RAD54 branch migration; Q92698; RAD54 Holliday junction branch migration, FAM/BHQ fluorescence; inhibition, % at 10.4 µM; 360,000 compounds, 0.14% hits;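 active = mean normalized replicate activity at least 40 and at least half of replicates scoring 40 or more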;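 note: 0% = median of neutral control wells and 100% = median of positive control wells; inhibitors cause a drop in the FAM fluorescence signal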
GSIS activator = primary screen for activators of insulin secretion dependent on glucose, INS-1E cells, GLuc reporter luminescence. 370,000 compounds, 0.61% hits. activation, % at 16.6 µM. INS-1E GLuc reporter insulin secretion, 2-3 h;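 active = lowest replicate activation of at least 40%, so every replicate reaches that level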;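 note: 0% = median of neutral control wells and 100% = median of IBMX positive control wells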
DENV2 CPE rescue = inhibitors of DENV2 cytopathic effect; DENV2-infected cells, cytopathic effect rescue, plate reader; CPE inhibition, % at 9.99 µM; 350,000 compounds, 1.7% hits; in the data active = CPE inhibition above about 20%, passing the limit was not always enough; tested in BHK-21 cells;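 note: 0% = median of neutral control wells and 100% = median of positive control wells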
Numbers without * were called inactive.

COc1ccc(NC(=O)Nc2ccc3c(c2)C(=O)N([C@H](C)CO)C[C@H](C)[C@@H](CN(C)S(=O)(=O)c2c(C)noc2C)O3)cc1 was read as GSIS activator -2.
`CCCC#Cc1cnc2c(c1)C(=O)N([C@@H](C)CO)C[C@H](C)[C@H](CN(C)C(=O)c1ccc3c(c1)OCO3)O2` gave AF4-AF9 inh -3, RAD52 inh -13, RAD54 inh 8, GSIS activator -16 and DENV2 CPE rescue -3.
`COc1ccc(CCC(=O)OCC(=O)N(C)c2c(N)n(Cc3ccccc3)c(=O)[nH]c2=O)cc1` gave AF4-AF9 inh -2, dFosB act -4, RAD52 inh -15, RAD54 inh -7, GSIS activator 16 and DENV2 CPE rescue 6.
Screening Cc1ccc(C(=O)Nc2cccc(C(F)(F)F)c2)cc1Nc1cnccn1 returned AF4-AF9 inh 6, dFosB act -6, RAD52 inh -2, RAD54 inh -2, GSIS activator 5 and DENV2 CPE rescue -1.
Screening CCOc1ccccc1C1c2[nH]c3ccccc3c2C[C@H]2C(=O)N(C3CCN(Cc4ccccc4)CC3)CC(=O)N12 (stereo partly drawn) returned AF4-AF9 inh 2, dFosB act 63*, RAD52 inh -9, RAD54 inh -7, GSIS activator -11 and DENV2 CPE rescue -1.
C[C@@H]1CN([C@@H](C)CO)C(=O)Cc2cc(N(C)C)ccc2O[C@H]1CN(C)Cc1ccc(C(F)(F)F)cc1 was read as AF4-AF9 inh 43*, RAD52 inh 2, RAD54 inh 6, GSIS activator -13 and DENV2 CPE rescue -5.
`N#C[C@@H]1[C@@H](c2ccccc2C2=CCCCC2)[C@@H](CO)N1C(=O)Cc1ccncc1` gave AF4-AF9 inh 1, RAD52 inh -7, GSIS activator -17 and DENV2 CPE rescue 1.
CN1[C@@H]2c3ccc(/C=C/c4ccccc4)c(=O)n3C[C@@H]2[C@@H](CO)[C@@H]1C(=O)NC1CCCC1 was read as AF4-AF9 inh -4, RAD52 inh -39, GSIS activator 4 and DENV2 CPE rescue -1.
Screening COc1ccc2c3c(n(C)c2c1)[C@@H](CO)N(Cc1ccccc1Cl)CC31CN(C(C)=O)C1 returned AF4-AF9 inh 0, GSIS activator -8 and DENV2 CPE rescue -1.
For CN(Cc1c(C(=O)N/N=C/c2ccc(O)cc2)nnn1-c1nonc1N)C1CCCCC1 the results were AF4-AF9 inh 1, dFosB act 29*, RAD52 inh -9, RAD54 inh 2, GSIS activator 6 and DENV2 CPE rescue 5.
`O=C(OCc1cn([C@H]2CN(C(=O)C3CCCCC3)[C@@H](c3ccccc3)C[C@@H]2O)nn1)c1ccccc1` gave AF4-AF9 inh -3, RAD52 inh -9, RAD54 inh 5, GSIS activator -30 and DENV2 CPE rescue 25*.
Screening CCCCC1OC2(C)OC(=N)C1(C#N)C(C#N)(C#N)C2c1ccccc1 (stereo not drawn) returned AF4-AF9 inh 3, dFosB act -33, RAD52 inh -259, GSIS activator -21 and DENV2 CPE rescue 73*.
O=C(c1ccccc1)C(O)(Cc1ccccc1)c1ccccc1 (stereo not drawn) was read as AF4-AF9 inh -4, dFosB act 0, RAD52 inh -6, RAD54 inh -21, GSIS activator -28 and DENV2 CPE rescue 36*.
Screening COc1ccccc1-c1cnc2c(c1)C(=O)N([C@H](C)CO)C[C@H](C)[C@@H](CN(C)Cc1ccc(F)cc1)O2 returned AF4-AF9 inh 4, RAD52 inh -1, RAD54 inh 1, GSIS activator 5 and DENV2 CPE rescue -2.
For CCOc1ccc2[nH]c3nc(SCC(=O)OC(C)C)nnc3c2c1 the results were AF4-AF9 inh 1, dFosB act 5, RAD52 inh -12, RAD54 inh -1 and DENV2 CPE rescue 1.
`CC(C)Oc1cccc(C(=O)C2CCCN(C(=O)CCc3cnn(C)c3)C2)c1` (stereo not drawn) gave AF4-AF9 inh -1, dFosB act -8, RAD52 inh -3, RAD54 inh -6, GSIS activator 55* and DENV2 CPE rescue -5.
CN(C)CC(=O)N[C@@H]1CC[C@H](CC(=O)O)O[C@@H]1CO was read as AF4-AF9 inh 0, RAD52 inh 0, GSIS activator 4 and DENV2 CPE rescue -4.
For COc1ccc(NC(=O)CCS(=O)(=O)c2ccc(Cl)cc2)cc1 the results were AF4-AF9 inh -12, dFosB act -3, RAD52 inh -8, RAD54 inh 5, GSIS activator 11 and DENV2 CPE rescue -5.
Screening O=C(NCc1ccccc1Cl)c1cccc(NC2=NC3CS(=O)(=O)CC3S2)c1 (stereo not drawn) returned AF4-AF9 inh -1, dFosB act -5, RAD52 inh -4, RAD54 inh -3, GSIS activator 5 and DENV2 CPE rescue 1.
Cc1cccc(C)c1OCC(=O)N=Nc1c(O)[nH]c2ccc(Br)cc12 was read as dFosB act inconclusive, RAD54 inh -7 and GSIS activator 51*.
O=C(C[C@H]1CC[C@@H]2[C@H](COC[C@H](O)CN2C(=O)c2ccc(F)cc2)O1)N1CCOCC1 was read as AF4-AF9 inh -3, RAD52 inh 9, RAD54 inh -1, GSIS activator 0 and DENV2 CPE rescue -3.
Screening CCCCc1c(C)c2ccc(OCC(C)=O)cc2oc1=O returned dFosB act -20 and RAD54 inh -1.
`C/C=C/Cn1c(N(C)Cc2ccccc2)nc2c1c(=O)[nH]c(=O)n2C` gave AF4-AF9 inh 3, dFosB act -9, RAD52 inh -39, RAD54 inh -3, GSIS activator 47* and DENV2 CPE rescue inconclusive.
COc1ccc2c3c(n(C)c2c1)[C@H](CO)NCC31CCN(Cc2cc(-c3ccccc3)on2)CC1 was read as AF4-AF9 inh 39*, RAD52 inh 67*, GSIS activator 12 and DENV2 CPE rescue -24.
`C[C@@H]1CCCCO[C@H](CN(C)S(=O)(=O)c2ccccc2)[C@@H](C)CN([C@H](C)CO)C(=O)c2cc(N(C)C)ccc2O1` gave AF4-AF9 inh 1, RAD52 inh -5, RAD54 inh -5, GSIS activator -6 and DENV2 CPE rescue 11.
